Assay outcomes: PubChem BioAssay, National Center for Advancing Translational Sciences (NCATS)
Hits are enriched below; roughly 8.2% of the tested compounds scored in any of these assays.
MCF10A rerep: inducers of DNA re-replication in MCF 10A breast cells; Potency, µM (titrated, usually from 46.1 µM), without a hit: top-dose activity, positive = re-replication, actives largely listed as activators; 2.9% of 350,000 active; MCF 10A DNA re-replication, Hoechst nuclear intensity, 48 h; further: % of control where 0% means no effect; nearly all actives have a fitted effect of over 50% in size
ELG1 DNA repair: inhibitors of ELG1-dependent DNA repair in HEK293T cells; HEK293T ELG1-luciferase reporter, luminescence, 16 h; DNA damage induced by 5-fluorouridine; Potency, µM (titrated, usually from 46.1 µM), inactives show at the highest dose activity change, negative = inhibition, most hits filed as inhibitors; AID 504467; 2.3% of 330,000 active; further: on the % scale 0 is the no-effect control and ±100 the full control effect; nearly all actives have a fitted effect of over 55% in size
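HEK293T cells expressing luciferase-tagged ELG1 (2,000/well) received 5-Fluorouridine plus compound or DMSO for 16 hr at 37 °C. Luciferase was read by ONE-Glo luminescence after 30 min at room temperature.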
KB-V1 cytotox: kills drug-selected multidrug resistant KB-V1 cells; KB-V1 MDR cells viability, CellTiter-Glo, 72 h; Potency, µM (series often up to 46.1 µM), most hits filed as cytotoxic; 3.4% of 400,000 active; further: on the % scale 0 is the no-effect control and ±100 the full control effect; nearly all actives have a fitted effect of over 60% in size
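Potencies derive from concentration-effect curves fitted to normalized luminescence (CellTiter-Glo) of KB-V1 cells treated for 72 h at 37 degrees C in phenol-red-free DMEM containing 10% FBS.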
KB-3-1 cytotox: kills parental KB-3-1 adenocarcinoma cells; KB-3-1 viability, CellTiter-Glo ATP luminescence, 72 h; 1.4% of 400,000 active; AID 1347075; Potency, µM (top dose mostly 46.1 µM), usual class: cytotoxic; further: on the % scale 0 is the no-effect control and ±100 the full control effect; nearly all actives have a fitted effect of over 60% in size
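Screening of KB-3-1 cells (DMEM, 10% FBS, phenol-red free) ran from lowest to highest compound concentration; after 72 h at 37 °C viability was read luminescently and curves fitted.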
SW480 rerep: induces DNA re-replication in SW480 colon adenocarcinoma cells. AID 624297. Potency, µM (doses to about 46.1 µM), for inactives: at the top dose re-replication activation, most hits filed as activators. 1.8% of 340,000 active. SW480 DNA re-replication, Hoechst DNA content imaging, 48 h; further: % of control where 0% means no effect; nearly all actives have a fitted effect of over 55% in size
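Image-based DNA-content assay: after two days of treatment, nuclei were labelled with the DNA dye Hoechst and imaged, and hits were compounds raising the count of nuclei showing high fluorescence intensity.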
* = called active by the depositor; i = inactive; ? = inconclusive; nt = no result shown. The call rests on the fitted dose curve; in most records, active means well fitted curve in the direction sought with a large enough effect; inconclusive means small, poorly fitted or top-dose-only effect, or another doubt; inactive means no such curve, though single readings can be large; an effect the other way counts as inactive or inconclusive. Potency means the concentration at half of the fitted maximal effect.

SMILES	MCF10A rerep	ELG1 DNA repair	KB-V1 cytotox	KB-3-1 cytotox	SW480 rerep
CN(C)C1=NCCN1CCC1CCCC1	3%	-8%	i	i	-23%
COc1cc(-c2cc(C(=O)Nc3ccc(C)c(S(=O)(=O)N4CCOCC4)c3)c3ccccc3n2)cc(OC)c1OC	-10%	2.1µM*	i	i	-3%
O=C(CCC(=O)OCC(=O)c1ccc(Cl)cc1)Nc1ccc(Oc2ccccc2)cc1	nt	nt	i	i	nt
CCOc1ccc(/C=C/c2nc(C#N)c(NCCCOC)o2)cc1	3.7µM*	-17%	2.1µM*	5.2µM*	2.1µM*
COc1ccc(CNC(=O)COC(=O)CCn2c(C)csc2=O)cc1OC	4%	1%	i	i	-31%
CCOC(=O)C1(NC(=O)C2(N3C(=O)c4ccccc4C3=O)CCCC2)CCCC1	-1%	nt	i	i	12%
CSc1ccccc1NC(=O)Cn1c(-c2cscn2)nc2ccccc21	21%	0%	16µM*	i	-9%
Cc1ccc(S(=O)(=O)c2nc(S(=O)(=O)c3ccccc3)sc2N2CCN(CCO)CC2)cc1	17%	-21%	?	21µM*	-1%
COCCCNc1nc2c(-c3ccccc3)nnn2c2ccccc12	nt	nt	i	i	nt
Cn1cc(C(=O)N/N=C/C=C/c2ccccc2)ccc1=O	-4%	?	i	i	0%
COc1cccc(C(NC(C)=O)c2nc(-c3ccc(OC)nc3)cs2)c1 (centres undefined)	nt	nt	i	i	nt
NC(=O)NNC1=Nc2cccc3cccc1c23	-1%	-11%	i	i	-2%
CCN(Cc1ccncc1)C(=O)C(CO)c1ccccc1 (centres undefined)	-10%	16%	i	i	-10%
Cc1ccc(S(=O)(=O)c2[nH]c(-c3ccccc3)nc2SCC(N)=O)cc1	nt	nt	i	i	nt
Cc1ccccc1-n1c(C)cc(/C=C2/C(=N)N3C(c4ccccc4)=CSC3=NC2=O)c1C	?	-7%	?	?	14µM*
N#CC(C(=O)NCCc1ccccc1)c1nc2ccccc2nc1N1CCCCC1 (centres undefined)	21µM*	-2%	i	i	?
Cc1ccc(S(=O)(=O)N/N=C\c2ccc3c(c2)OCO3)cc1	-3%	4%	i	i	21%
CC(=O)c1ccc(NC(=O)CSc2nc3[nH]c(=O)cc(O)c3s2)cc1	12%	nt	i	i	-2%
COc1ccc(C(=O)N/N=C(\c2ccccc2)c2ccccn2)cc1	?	?	0.65µM*	i	?
Cc1ccc(S(=O)(=O)NNC(=O)c2cc(C)c(C)cc2N)cc1	14%	nt	16µM*	i	0%
COc1ccc(-c2cc(C(=O)N(C)CC(=O)Nc3ccccc3C(F)(F)F)c3ccccc3n2)cc1OC	?	nt	i	i	3%
COc1ccccc1Oc1ncnc2sccc12	0%	21%	i	i	-5%
CCOc1ccccc1OCCCC(=O)NNC(=O)c1nn(C)c(=O)c2ccccc12	2%	9%	23µM*	i	-7%
O=C(CSC1=NNC(c2ccccn2)S1)Nc1ccccc1 (centres undefined)	?	2%	i	i	16µM*
CC1CC(C)(C)NC(=S)N1CCCC(=O)Nc1ccc(Br)cc1 (centres undefined)	3%	-7%	23µM*	i	-8%
SMILES	MCF10A rerep	ELG1 DNA repair	KB-V1 cytotox	KB-3-1 cytotox	SW480 rerep
CS(=O)(=O)c1ccc(Cl)c(NC(=O)COC(=O)Cc2c[nH]c3ccccc23)c1	13%	4%	i	i	-220%
C/C(=N\N=C1\NC(=O)C(CC(=O)Nc2ccc(C)c(Cl)c2)S1)C(C)(C)C (centres undefined)	?	-5%	i	i	3%
O=C(NCc1ccccc1)c1onc(CSc2ccc(F)cc2)c1C(=O)NCc1ccccc1	17%	nt	i	i	6%
CCN(CC)c1ccc(/C=N/NC(=O)c2cccc(S(=O)(=O)Nc3ccccc3OC)c2)c(O)c1	?	-14%	i	?	?
COc1ccc(/C=N/NC(=O)CCSc2nc3ccccc3s2)cc1	?	?	i	?	10µM*
COc1ccc(CNC(=O)CSc2nc(SC)ns2)cc1	3%	5%	i	i	-60%
Cc1ccc2nc(NC(=O)CNS(=O)(=O)c3ccc(Br)s3)sc2c1	?	5%	i	i	-12%
c1ccc2c(c1)OCC(CNc1ncnc3sccc13)O2 (centres undefined)	15%	?	?	1.6µM*	0%
O=C(N/N=C/C=C\c1ccccc1)c1cnccn1	0%	?	i	i	0%
CSc1ccc(CN(C)CC(=O)NC(=O)NCCC2=CCCCC2)cc1	-5%	-1%	21µM*	i	-8%
CN(C(=O)COC(=O)C1=COCCO1)c1c(N)n(Cc2ccccc2)c(=O)[nH]c1=O	8%	2%	i	i	3%
CCOC(=O)N1CCC(NS(=O)(=O)c2ccc(NC(C)=O)c(Cl)c2)CC1	?	7.3µM*	?	?	?
COc1ccc(C2=NOC(C(=O)NCc3cccs3)C2)cc1OC (centres undefined)	1.2µM*	?	5.2µM*	4.6µM*	5.2µM*
CCCOc1ccc(N2CC(C(=O)Nc3ccccc3C(=O)NCc3ccco3)CC2=O)cc1 (centres undefined)	-12%	18µM*	i	i	-2%
COc1cc(CSc2nnnn2-c2ccc(C)cc2)cc(OC)c1OC	-10%	0%	2.1µM*	10µM*	6%
Cc1cc(C(=O)CSc2nc3ccc(Cl)cc3[nH]2)c(C)n1CC1CCCO1 (centres undefined)	?	23µM*	i	i	?
O=C(NCCCN1CCOCC1)C(=O)N/N=C/c1c2ccccc2cc2ccccc12	?	?	10µM*	5.8µM*	23µM*
